Source: PubChem BioAssay (NCATS)
Records with an inconclusive call do not appear. Active and inactive are the calls of the source. The call rests on the fitted dose curve; in most records, active means well fitted curve in the direction sought with a large enough effect; inconclusive means small, poorly fitted or top-dose-only effect, or another doubt; inactive means no such curve, though single readings can be large; an effect the other way counts as inactive or inconclusive.

Legend:
HEK293T [1] = assay: qHTS assay to identify novel small-molecules to repurpose for Merkel cell carcinoma treatment (AID 1296009); conditions: MCC and control cell lines, CellTiter-Glo viability, 72 h; at 44.8 µM (top of the series) unless noted; further: nearly all actives have a fitted effect of over 60% in size
Method in brief: (§1)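 Cells were treated for 72 hr at 37 degree celsius with compounds in 8- or 11-point dose response. Viability was read by CellTiter-Glo luminescence, normalized to no-cell (cytotoxicity) and DMSO controls.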

C33A = assay: Primary qHTS to identify gynecologic anti-cancer compounds using libraries of approved drugs and bioactive compounds (AID 1345084); conditions: Gynecologic cancer cell panel viability, ATPlite luminescence, 48 h; series mostly up to 57.5 µM; further: on the % scale 0 is the no-effect control and ±100 the full control effect; nearly all actives have a fitted effect of over 55% in size
Method in brief: (§2)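 Measured: luminescence after ATPlite addition (15 min, RT). Exposure: 48 h, 37 C, 5% CO2.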

CAOV3 = assay: as above; conditions: Gynecologic cancer cell panel viability, ATPlite luminescence, 48 h; series mostly up to 57.5 µM
Method in brief: as §2

CASKI = assay: as above; conditions: Gynecologic cancer cell panel viability, ATPlite luminescence, 48 h; series mostly up to 57.5 µM
Method in brief: as §2

Es-2 = assay: as above; conditions: Gynecologic cancer cell panel viability, ATPlite luminescence, 48 h; series mostly up to 57.5 µM
Method in brief: as §2

HeLa = assay: as above; conditions: Gynecologic cancer cell panel viability, ATPlite luminescence, 48 h; series mostly up to 57.5 µM
Method in brief: as §2

Hek293T [2] = assay: as above; conditions: Gynecologic cancer cell panel viability, ATPlite luminescence, 48 h, control line for the selectivity index; series mostly up to 57.5 µM
Method in brief: as §2

JEG-3 = assay: as above; conditions: Gynecologic cancer cell panel viability, ATPlite luminescence, 48 h; series mostly up to 57.5 µM
Method in brief: as §2

HACAT = assay: qHTS assay to identify novel small-molecules to repurpose for Merkel cell carcinoma treatment (AID 1296009); conditions: MCC and control cell lines, CellTiter-Glo viability, 72 h; at 44.8 µM (top of the series) unless noted; further: nearly all actives have a fitted effect of over 60% in size
Method in brief: as §1

NIH3T3 = assay: as above; conditions: MCC and control cell lines, CellTiter-Glo viability, 72 h; at 44.8 µM (top of the series) unless noted
Method in brief: as §1

C[C@@H]1C(=O)O[C@H]2[C@H]1CC[C@@]1(C)C(=O)C=C[C@@](C)(O)[C@H]21
inactive: outcome (HEK293T [1]) | Potency (C33A) | Potency (CAOV3) | outcome (CASKI) | Potency (Es-2) | Potency (HeLa) | Potency (Hek293T [2]) | Potency (JEG-3)

C[C@]12CC/C(=N\OCC(=O)O)C=C1CC[C@@H]1[C@@H]2[C@@H](O)C[C@@]2(C)[C@H]1CC[C@]2(O)C(=O)CO
inactive: outcome (HEK293T [1]) | Potency (C33A) | Potency (CAOV3) | outcome (CASKI) | Potency (Es-2) | Potency (HeLa) | Potency (Hek293T [2]) | Potency (JEG-3)

C=C1CCc2occ(C)c2[C@H]2[C@H]1[C@@]13O[C@@]1(C[C@@H](C)[C@H]3OC(C)=O)[C@H]1O[C@@]21C
inactive: outcome (HEK293T [1]) | Potency (C33A) | Potency (CAOV3) | outcome (CASKI) | Potency (Es-2) | Potency (HeLa) | Potency (Hek293T [2]) | Potency (JEG-3)

CC1(C(=O)O)CC[C@]2(C(=O)OC3OC(CO)C(O)C(O)C3O)CC[C@]3(C)C(=CCC4[C@@]5(C)CC[C@H](OC6OCC(O)C(O)C6OC6OC(CO)C(O)C(O)C6O)C(C)(C)C5CC[C@]43C)C2C1 (some centres not stated)
inactive: outcome (HACAT) inactive [at 9.27 µM] | activity change, negative = cytotoxicity (C33A) -1.33% [at 11.6 µM] | activity change, negative = cytotoxicity (CASKI) -6.1% [at 11.6 µM] | activity change, negative = cytotoxicity (Es-2) 1.53% [at 11.6 µM] | activity change, negative = cytotoxicity (HeLa) 6.18% [at 11.6 µM] | activity change, negative = cytotoxicity (Hek293T [2]) -2.26% [at 11.6 µM] | activity change, negative = cytotoxicity (JEG-3) -0.785% [at 11.6 µM]

COc1ccc2c(c1)N1C(=O)C[C@@]34C=CC[N@+]5([O-])CC[C@H]2[C@H](CC3)[C@@]145
inactive: outcome (HEK293T [1]) | Potency (C33A) | Potency (CAOV3) | outcome (CASKI) | Potency (Es-2) | Potency (HeLa) | Potency (Hek293T [2]) | Potency (JEG-3)

O=C(Nc1cc(-c2ccccc2)nn1-c1ccccc1F)c1ccc([N+](=O)[O-])cc1
inactive: outcome (NIH3T3) | Potency (C33A) | Potency (CAOV3) | outcome (CASKI) | Potency (Es-2) | Potency (HeLa) | Potency (Hek293T [2]) | Potency (JEG-3)

CC(=O)OC1C(C)C2C(OC3OC(CO)C(O)C(O)C3O)OC=C(C(=O)O)C2C1OC(=O)c1ccccc1 (configuration not stated)
inactive: outcome (NIH3T3) inactive [at 17.4 µM] | Potency (C33A) | Potency (CAOV3) | outcome (CASKI) | Potency (Es-2) | Potency (HeLa) | Potency (Hek293T [2]) | Potency (JEG-3)

CC(C)c1ccc2c(c1)[C@H](O)CC1[C@@](C)(C(=O)O)CCC[C@]21C (some centres not stated)
inactive: outcome (NIH3T3) | Potency (C33A) | Potency (CAOV3) | outcome (CASKI) | Potency (Es-2) | Potency (HeLa) | Potency (Hek293T [2]) | Potency (JEG-3)

CNc1nc(Cc2ccccc2)nc2c1CCNC[C@@H]2C
inactive: outcome (NIH3T3) | Potency (C33A) | Potency (CAOV3) | outcome (CASKI) | Potency (Es-2) | Potency (HeLa) | Potency (Hek293T [2]) | Potency (JEG-3)

C/C(=C\CCC(C)C1CC(O)C2(C)C3CCC4C(C)(C)C(OC5OCC(O)C(O)C5O)CCC45CC35CC(O)C12C)C(=O)O (configuration not stated)
inactive: outcome (NIH3T3) inactive [at 17.4 µM] | Potency (C33A) | Potency (CAOV3) | outcome (CASKI) | Potency (Es-2) | Potency (HeLa) | Potency (Hek293T [2]) | Potency (JEG-3)

CC1(C)CC[C@]2(C(=O)O[C@@H]3O[C@H](CO[C@@H]4O[C@H](CO)[C@@H](O)[C@H](O)[C@H]4O)[C@@H](O)[C@H](O[C@@H]4O[C@H](CO)[C@@H](O)[C@H](O)[C@H]4O)[C@H]3O)CC[C@]3(C)C(=CCC4[C@@]5(C)CC[C@H](O[C@@H]6OC[C@@H](O)[C@H](O)[C@H]6O)[C@@](C)(C(=O)O)C5CC[C@]43C)[C@@H]2C1 (some centres not stated)
inactive: outcome (NIH3T3) inactive [at 9.27 µM] | activity change, negative = cytotoxicity (C33A) 0.217% [at 11.6 µM] | activity change, negative = cytotoxicity (CAOV3) 15.5% [at 11.6 µM] | activity change, negative = cytotoxicity (CASKI) 9.7% [at 11.6 µM] | activity change, negative = cytotoxicity (Es-2) -1.43% [at 11.6 µM] | activity change, negative = cytotoxicity (HeLa) 13.2% [at 11.6 µM] | activity change, negative = cytotoxicity (Hek293T [2]) 2.76% [at 11.6 µM] | activity change, negative = cytotoxicity (JEG-3) 2.05% [at 11.6 µM]

Cn1cc(CCn2cnc(-c3cnn(C)c3)c2-c2ccc(C#N)cc2)cn1
inactive: outcome (NIH3T3) | Potency (C33A) | Potency (CAOV3) | outcome (CASKI) | Potency (Es-2) | Potency (HeLa) | Potency (Hek293T [2]) | Potency (JEG-3)

CC1(CO)CCCC2(C)C3COC(=O)C3=CC(O)C12 (configuration not stated)
inactive: outcome (NIH3T3) | Potency (C33A) | Potency (CAOV3) | outcome (CASKI) | Potency (Es-2) | Potency (HeLa) | Potency (Hek293T [2]) | Potency (JEG-3)

CC(C)C(O)(CO)CCO[C@@H]1O[C@H](CO[C@H]2OC[C@](O)(CO)[C@H]2O)[C@@H](O)[C@H](O)[C@H]1O (some centres not stated)
inactive: outcome (NIH3T3) inactive [at 17.4 µM] | Potency (C33A) | Potency (CAOV3) | outcome (CASKI) | Potency (Es-2) | Potency (HeLa) | Potency (Hek293T [2]) | Potency (JEG-3)

CC/C=C\[C@H](O)[C@H](O)C1=C(C)C(=O)[C@]2(O1)C(=O)N[C@@](O)(C(=O)c1ccccc1)[C@@H]2O
inactive: outcome (NIH3T3) inactive [at 17.4 µM] | Potency (C33A) | Potency (CAOV3) | outcome (CASKI) | Potency (Es-2) | Potency (HeLa) | Potency (Hek293T [2]) | Potency (JEG-3)

C[C@]1(OC(=O)/C=C\c2ccc(O)cc2)C[C@@H](O)[C@]2(O)C=CO[C@@H](O[C@@H]3O[C@H](CO)[C@@H](O)[C@H](O)[C@H]3O)C12 (some centres not stated)
inactive: outcome (NIH3T3) inactive [at 17.4 µM] | Potency (C33A) | Potency (CAOV3) | outcome (CASKI) | Potency (Es-2) | Potency (HeLa) | Potency (Hek293T [2]) | Potency (JEG-3)

O=C(NC1Cc2ccccc2N(C[C@@H](O)CO)C1=O)c1cc2cc(Cl)sc2[nH]1 (some centres not stated)
inactive: outcome (NIH3T3) | Potency (C33A) | Potency (CAOV3) | outcome (CASKI) | Potency (Es-2) | Potency (HeLa) | Potency (Hek293T [2]) | Potency (JEG-3)

COc1ccc(OC)c(C2C(C#N)=C(N)Oc3n[nH]c(-c4ccc5ccccc5c4)c32)c1 (configuration not stated)
inactive: outcome (NIH3T3) | Potency (C33A) | Potency (CAOV3) | outcome (CASKI) | Potency (Es-2) | Potency (HeLa) | Potency (Hek293T [2]) | Potency (JEG-3)

CC1=C2C3OC(=O)C(C)C3(O)CCC2(C)CCC1 (configuration not stated)
inactive: outcome (NIH3T3) | Potency (C33A) | Potency (CAOV3) | outcome (CASKI) | Potency (Es-2) | Potency (HeLa) | Potency (Hek293T [2]) | Potency (JEG-3)

C[C@@H]1[C@H](O)[C@@H]2OC(=O)C3=C2[C@H](CCC3)[C@@]12C[C@@H](c1ccoc1)OC2=O
inactive: outcome (NIH3T3) | Potency (C33A) | Potency (CAOV3) | outcome (CASKI) | Potency (Es-2) | Potency (HeLa) | Potency (Hek293T [2]) | Potency (JEG-3)

CC(CCO)CCC1C2(C)CCCC(C)(C)C2CC[C@@]1(C)O (some centres not stated)
inactive: outcome (NIH3T3) | Potency (C33A) | Potency (CAOV3) | outcome (CASKI) | Potency (Es-2) | Potency (HeLa) | Potency (Hek293T [2]) | Potency (JEG-3)

O=C(C[C@@H]1C(C(=O)O)=CO[C@@H](O[C@@H]2O[C@H](CO)[C@@H](O)[C@H](O)[C@H]2O)/C1=C\CO)OCCc1ccc(O)cc1
inactive: outcome (NIH3T3) inactive [at 17.4 µM] | Potency (C33A) | Potency (CAOV3) | outcome (CASKI) | Potency (Es-2) | Potency (HeLa) | Potency (Hek293T [2]) | Potency (JEG-3)

Cc1nc2cc(-c3cc(F)cc(C#N)c3)ccc2s1
inactive: outcome (NIH3T3) | Potency (C33A) | Potency (CAOV3) | outcome (CASKI) | Potency (Es-2) | Potency (HeLa) | Potency (Hek293T [2]) | Potency (JEG-3)

C=C1CC[C@]2(C(=O)O[C@@H]3O[C@H](CO)[C@@H](O)[C@H](O)[C@H]3O)CC[C@]3(C)C(=CCC4[C@@]5(C)C[C@H](O)[C@@H](O[C@@H]6O[C@H](C(=O)O)[C@@H](O)[C@H](O)[C@H]6O)[C@](C)(C=O)C5CC[C@]43C)C2C1 (some centres not stated)
inactive: outcome (NIH3T3) inactive [at 9.27 µM] | activity change, negative = cytotoxicity (C33A) 1.71% [at 11.6 µM] | activity change, negative = cytotoxicity (CAOV3) -2.86% [at 11.6 µM] | activity change, negative = cytotoxicity (CASKI) -3.95% [at 11.6 µM] | activity change, negative = cytotoxicity (Es-2) 1.14% [at 11.6 µM] | activity change, negative = cytotoxicity (HeLa) 4.56% [at 11.6 µM] | activity change, negative = cytotoxicity (Hek293T [2]) 2.33% [at 11.6 µM] | activity change, negative = cytotoxicity (JEG-3) -0.564% [at 11.6 µM]

C=CCC1=C[C@]2(OC)[C@H](C)[C@@H](c3ccc(OC)c(OC)c3)O[C@]2(OC)CC1=O
inactive: outcome (NIH3T3) | Potency (C33A) | Potency (CAOV3) | outcome (CASKI) | Potency (Es-2) | Potency (HeLa) | Potency (Hek293T [2]) | Potency (JEG-3)

COc1ccc(O[C@@H]2O[C@H](CO)[C@@H](O)[C@H](O)[C@H]2O)cc1OC
inactive: outcome (NIH3T3) | Potency (C33A) | Potency (CAOV3) | outcome (CASKI) | Potency (Es-2) | Potency (HeLa) | Potency (Hek293T [2]) | Potency (JEG-3)
